Screen size: about 370,000 compounds; about 4,100 (1.1%) were called active. The list comes from a sample in which actives are over-represented; it also holds similar structures and randomly drawn compounds. A number with no mark means an inactive call.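 Rule for the calls: active = inhibition above the mean over all tested compounds plus 3 SD (cut at about 3.6% in these data); inactive = the rest.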

This assay is described as follows: DAX1 (NR0B1) inhibitors on StAR promoter, primary screen, cell-based, luminescence, SF-1 (NR5A1), full-length DAX-1 (AID 652010).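 Note: 0% = DAX-1 cells with DMSO and 100% = cells lacking DAX-1 with DMSO; higher inhibition means more luminescence from relief of DAX-1 repression.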 To be noted: HEK293T StAR-luciferase reporter, SF-1/DAX-1 repression relief; at 6.8 µM; hits give high values.
With `CC(OC(=O)CCCOc1ccccc1)C(=O)Nc1ccc(Cl)cn1` (stereo not given), the inhibition is 3.13%.

Take `O=C(c1cc(-c2cccs2)on1)N1CCCCC1`: the inhibition is 4.8% (active).

For the molecule `NC(=O)CSc1nnc(NC(=O)c2ccc3ccccc3c2)s1`, the inhibition was 6.15% (active).

`C=CCn1c(SCC(=O)Nc2ccc(NC(C)=O)cc2)nc2sc(C)c(C)c2c1=O`: the inhibition was 4.82% (active).

Take `CN(C)S(=O)(=O)c1cccc(C(=O)N/N=C\c2ccco2)c1`: the inhibition was 0.25%.

Consider `O=C(NCc1ccco1)C1CCCN(S(=O)(=O)c2ccc(Cl)s2)C1` (stereo not given), for which the inhibition is -1.13%.

On to `O=S1(=O)c2ccc(Br)cc2-n2nncc2CN1Cc1cccc(Cl)c1`, for which the inhibition is -0.73%.

On to `O=c1c2c(nc3cc(-c4cccc(Cl)c4)[nH]n13)CCCC2`, for which the inhibition is 13.9% (active).

As to `COc1ccc(-c2cc(-c3nnc(SCc4ccc([N+](=O)[O-])cc4)n3N)[nH]n2)cc1`, the inhibition is -1.87%.

Regarding `Cc1nn2c(c1-c1ccccc1)N=C(c1ccco1)CC2c1ccccc1` (stereo not given), the inhibition was -0.86%.

As for `Cc1ccc2c(c1)C1CN(C)CCC1N2S(=O)(=O)c1ccc(Oc2ccc([N+](=O)[O-])cc2)cc1` (stereo not given), the inhibition is -0.52%.

On to `CN(C(=O)COC(=O)c1cc(=O)[nH]c2ccccc12)C1CCCCC1`, for which the inhibition is 3.03%.

As to `O=C(CCc1nnc2ccc(NCc3ccco3)nn12)Nc1cc(F)ccc1F`, the inhibition is 1.27%.

`Cc1ccc(-c2nc3c(C)cc(Br)cn3c2Cc2ccccc2)cc1`: the inhibition is -0.26%.

Turning to `CC1(C(=O)Nc2cccc3c2CCCC3)CCN1C(=O)C1(c2ccccc2)CC1` (stereo not given), the inhibition is -0.73%.

As to `CC(CNC(=O)c1ccc(N)cc1)NC(=O)c1ccc(N)cc1` (stereo not given), the inhibition is 0.06%.

In the case of `CCOC(=O)[C@]12CCCC=C1N(CCCOC)C(=O)[C@@H]2CC(=O)N1CCOCC1`, the inhibition was -0.49%.

With `CC(C)(C)n1nc(C2CC2)c(Br)c1NC(=O)c1ccccc1F`, the inhibition was -1.59%.

Turning to `CCOC(=O)c1ccc(NC(=O)c2ccc(NC(=O)C3CCCO3)cc2)cc1` (stereo not given), the inhibition was -1.16%.

Consider `O=S1(=O)c2ccc(Br)cc2OC[C@H](Cc2ccccc2)N1Cc1cn(Cc2ccccc2)nn1`, for which the inhibition is 0.43%.

Turning to `COC(=O)c1ccccc1-n1cc(COC(=O)NCCc2ccccc2)nn1`, the inhibition is -0.35%.

As to `CCOC(=O)C1=C(C)NC2=C(C(=O)CC(C)(C)C2)C1c1ccc2c(c1)OCO2` (stereo not given), the inhibition was -0.98%.

With `COc1ccccc1CCC(=O)OCC(=O)N1CCN(S(=O)(=O)c2ccc(C)cc2C)CC1`, the inhibition was 4.53% (active).

For the molecule `O=C(Nc1ccc(NC(=O)c2cccs2)cn1)c1ccco1`, the inhibition is 5.96% (active).

Turning to `COC(=O)c1c(-c2ccc(OC)cc2)c2c(c3c4cc(OC)ccc4n(S(=O)(=O)c4ccc(F)cc4)c13)C(=O)N(C)C2`, the inhibition was -2.04%.

Consider `O=C(Nc1ccccc1)c1ccccc1Br`, for which the inhibition was 4.1% (active).

Take `CC(C)=CCc1c(O)c(CC=C(C)C)c2occ(-c3ccc(O)cc3)c(=O)c2c1O`: the inhibition is 0.21%.

On to `Cc1nn(-c2ccccc2)c2c1C(c1cccc([N+](=O)[O-])c1)N(c1ccccc1)C(=O)N2` (stereo not given), for which the inhibition was -0.06%.

Consider `CCOC(=O)Cn1c2c(n(-c3ccc(F)cc3)c1=O)C=C(c1ccccc1)[C@@H](C)C(C(=O)N(C)C1CCCCC1)=C2`, for which the inhibition was -1.69%.

As to `Cn1c(-c2ccccc2)c[n+]2c1CCCCC2`, the inhibition is 0.1%.

As for `Nn1c(SCC(=O)Nc2cccc3ccccc23)nnc1-c1cc(-c2ccc(F)cc2)n[nH]1`, the inhibition was -0.54%.

Turning to `CCc1nonc1NC(=O)c1oc2ccc(Cl)cc2c1C`, the inhibition is 0.27%.

In the case of `O=C(COC(=O)c1cc(=O)[nH]c2ccccc12)NCc1cccc(Cl)c1`, the inhibition is -1.15%.

For the molecule `O=C(CCS(=O)(=O)Cc1ccccc1)Nc1ccc2c(c1)OCCO2`, the inhibition is -0.13%.

Consider `CC(=O)Nc1ccc(OC[C@@H](O)CN2CCC(C(O)(c3ccccc3)c3ccccc3)CC2)cc1`, for which the inhibition is 0.02%.

As for `CCOC(=O)[C@]12CCCC3=C1N(CCC3)C(=O)[C@@H](CC(=O)N1CCSCC1)C2`, the inhibition was 0.52%.

Consider `CCOc1cccc(C(=O)Nc2cnn(Cc3ccccc3)c2)c1`, for which the inhibition was -0.67%.

For `Cn1c(SCC(=O)c2cccs2)nnc1-c1ccco1`, the inhibition was 0.71%.

In the case of `CS(=O)(=O)N(CC(=O)Nc1ccc(F)cc1)C1CCCCC1`, the inhibition was -0.02%.

As to `O=C(Oc1ccc(-c2nnco2)cc1)c1ccc(F)c(S(=O)(=O)N2CCOCC2)c1`, the inhibition is -0.14%.

Consider `O=C(NCC1(N2CCCCC2)CCCCC1)c1ccc(NS(=O)(=O)c2ccc(F)cc2)cc1`, for which the inhibition was 10.6% (active).

With `COc1ccc(N2CCN(CCNS(=O)(=O)c3ccc(Cl)s3)CC2)cc1`, the inhibition is -1.29%.

As to `Cc1nc2ccc(S(=O)(=O)N(C)CC(=O)NC(C)c3ccccc3)cc2s1` (stereo not given), the inhibition is -0.1%.

For the molecule `COc1ccc(/C=C/C(=O)OCC(=O)NC2CCCCCC2)cc1OC`, the inhibition is 2.29%.

In the case of `C[C@H]1[C@H](c2ccccc2)Oc2cc(Br)ccc2S(=O)(=O)N1Cc1cccc(F)c1`, the inhibition was -0.98%.

As for `COc1cccc(CNC(=O)CNS(=O)(=O)c2ccc3nc(C)sc3c2)c1OC`, the inhibition was -0.3%.

Regarding `CCOC(=O)c1c(S(=O)(=O)Nc2ccc(CN3CCC(C)CC3)cc2)c(C)n(C)c1C`, the inhibition was 5.11% (active).

Turning to `CCc1cc(C(=O)N(CC)CC(=O)Nc2c(F)cccc2F)sc1C`, the inhibition was -0.69%.

For the molecule `COc1cccc(CSc2nnc(-c3cccnc3)n2Cc2ccccc2)c1`, the inhibition was 1.04%.

`O=C(c1cnn(-c2ccc(Cl)cc2)c1)c1ccccc1O`: the inhibition was 6.14% (active).

Regarding `Nc1nc2c(ncn2[C@@H]2O[C@H](C(=O)N[C@H](Cc3ccccc3)C(=O)NCC3CCCCC3)[C@@H](O)[C@H]2O)c(=O)[nH]1`, the inhibition was 1.02%.

As for `CCCCCCN1CCS(=O)(=O)N(Cc2ccc(C(F)(F)F)cc2)C(C(=O)OC)C1` (stereo not given), the inhibition is -0.72%.

Take `CC(C)c1ccc(C=NNc2ccc([N+](=O)[O-])cn2)cc1`: the inhibition is 4.69% (active).

Consider `O=C(CSc1nc2c(c(=O)[nH]1)CCCC2)N1CCCCC1`, for which the inhibition was -0.21%.

On to `CCOC(=O)c1nc(-c2ccc3c(c2)OCO3)[nH]c1C`, for which the inhibition was 2.3%.

For the molecule `CC(C)CNc1cccc2c1S(=O)(=O)N(Cc1cn(Cc3ccc(Cl)cc3)nn1)Cc1ccccc1O2`, the inhibition was -0.85%.

Regarding `Cc1ccc(-c2nc3ccc(Br)cn3c2Cc2ccccc2C(F)(F)F)cc1`, the inhibition was 7.12% (active).

As for `O=C(OC12CCCN(C1)/C(=C/c1ccccc1)C2)c1ccco1` (stereo not given), the inhibition was 0.04%.

For the molecule `CC(=O)Nc1cccc(C(=O)OCN2C(=O)c3ccccc3C2=O)c1`, the inhibition was 1.3%.

Turning to `O=C(Nc1ccccc1)Nc1nnc(COc2ccccc2F)s1`, the inhibition was 0.16%.

Turning to `O=C(NN=CC=Cc1ccccc1)C(O)C(O)C(=O)NN=CC=Cc1ccccc1` (stereo not given), the inhibition was 0.1%.

As to `COc1cc(OC)c(C(=O)N2CCCC2)cc1OC`, the inhibition was -0.07%.

As for `CCCCCN1CCCCC(NC(=O)C(C)CCC)C1=O` (stereo not given), the inhibition was 0.06%.

Take `COC(=O)C1C(=O)c2c([nH]c(C(=O)OCCSC)c2C)CC1C` (stereo not given): the inhibition is 5.6% (active).

Turning to `O=[N+]([O-])c1ccc2oc(-c3cccc(O)c3)nc2c1`, the inhibition is 5.24% (active).

`CC(=O)NC1(c2ccc(F)cc2)CCN(C(=O)c2c(F)cccc2F)CC1`: the inhibition was -0.58%.

As to `Cc1ccc(C)c(NC(=O)CCS(=O)(=O)c2ccccc2)c1`, the inhibition is 0.88%.

On to `Cc1ccc(-c2nc3ccc(Cl)cn3c2Cc2ccccc2)cc1`, for which the inhibition was 4.09% (active).

In the case of `COc1cccc(NC(=O)C/C(C)=N/NC(=O)C2CCCCC2)c1`, the inhibition was -0.19%.

For `COc1ccc(-c2ccc3c(n2)CCCN3S(=O)(=O)c2ccc(C)cc2)cc1`, the inhibition is -0.47%.

As for `CCOC(=O)C1(Cc2ccccc2)CCN(Cc2cn(C(C)=O)c3ccccc23)CC1`, the inhibition is -0.4%.

As to `Cc1ccccc1CS(=O)(=O)Cc1ccc(C(=O)Nc2ccc(Cl)cc2)o1`, the inhibition is -3.88%.

In the case of `Cc1ccc(N/N=C2\COC(C)(C)CC2=O)cc1`, the inhibition was -0.09%.

For `O=c1[nH]c(-c2ccccc2)cn1C1CCN(Cc2ccc(-c3nc4ccc(F)cc4nc3-c3ccccc3)cc2)CC1`, the inhibition is -0.54%.

For `CSc1ccc(C=Nn2c(-c3ccc(F)cc3)n[nH]c2=S)cc1`, the inhibition was -1.55%.

For `Nc1ncnc2c1ncn2C1OC(CO)CC1O` (stereo not given), the inhibition was -1.04%.

Regarding `CC(C)CSc1nnc(-c2cccnc2)n1Cc1ccccc1`, the inhibition is -1.22%.

In the case of `O=C(NCCCCCCCCCNC(=O)C(F)(F)F)C(F)(F)F`, the inhibition is 0.58%.

With `COc1ccc(/C(N)=N/OC(=O)Oc2ccccc2)cc1`, the inhibition was -0.74%.

For the molecule `CCN(CC)C(=O)CC[C@@H]1CC[C@]2(CCCN(S(=O)(=O)C3CCCCC3)C2)O1`, the inhibition is -1.81%.

In the case of `Cc1cccc(-n2c(O)c(C=Nc3ccccc3N)c(=O)[nH]c2=O)c1`, the inhibition was 3.64% (active).

In the case of `CC(C)N1CCCCC(NC(=O)C(C)(C)C)C1=O` (stereo not given), the inhibition was -0.67%.

On to `COC(=O)[C@]1(C#N)CC(=O)N(CC2CCCCC2)[C@@H]1c1ccccc1`, for which the inhibition was 1.2%.

With `O=C(CCc1ccccc1F)N1CCN(c2ccccc2)CC1`, the inhibition was -0.1%.

In the case of `O=[N+]([O-])c1ccc2nc(-c3ccccn3)[nH]c2c1`, the inhibition is 3.65% (active).

Consider `COc1cccc(NC(=O)COc2cccnc2[N+](=O)[O-])c1`, for which the inhibition was 1.83%.

With `CC1(C)NC(=O)N(CC(=O)N2CCN(S(=O)(=O)c3ccccc3F)CC2)C1=O`, the inhibition is -1%.

On to `CSCCC(NC(=O)c1ccco1)C(=O)NCCc1ccc(F)cc1` (stereo not given), for which the inhibition was 0.47%.

Regarding `O=C(C1CCCO1)N(c1ccc(F)cc1)C1C=CS(=O)(=O)C1` (stereo not given), the inhibition is -0.69%.

As to `O=C(NC(=S)NC1CCCCC1)c1ccc(Cl)cc1`, the inhibition was 7.22% (active).

The values above are taken from PubChem BioAssay AID652010 (The Scripps Research Institute Molecular Screening Center, 2013).
